Screening results: PubChem, National Center for Advancing Translational Sciences (NCATS)
Pf growth 48h: inhibits P. falciparum growth in the first generation, 48 h; P. falciparum luciferase growth in erythrocytes, 48 h; Potency, µM (doses to about 28.7 µM), inactives show top-dose activity change, negative = inhibition, hits mostly inhibitors; 5.9% of 310,000 active; also: potency is read from the fitted curve at half-maximal effect; % is scaled to controls: 0 for no effect and ±100 for the full control effect
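Parasite viability was followed by luminescence of a genomically integrated firefly luciferase. Cultures held 0.1% parasitemia at 2% hematocrit (final), incubated under 5% CO2 at 37 C.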
Pf growth 96h: inhibits malaria parasite growth, 96 h; 6.9% of 320,000 active; Potency, µM (doses to about 28.7 µM), inactives show at the top dose activity change, negative = inhibition, most hits filed as inhibitors; P. falciparum luciferase reporter growth, 96 h; also: potency is read from the fitted curve at half-maximal effect; % is scaled to controls: 0 for no effect and ±100 for the full control effect
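96 h incubation, 37 C, 5% CO2, of luciferase-reporter P. falciparum-infected RBCs (2% hematocrit, 0.05% parasitemia final) with test compounds; endpoint luminescence.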
Sm TGR inh: blocks Schistosoma mansoni thioredoxin glutathione reductase. Q962Y6. purified TGR, DTNB reduction, TNB absorbance 405 nm. Potency, µM (highest dose often 114 µM), for inactives: at the highest dose activity change, negative = inhibition, actives largely listed as inhibitors. AID 485364. 3% of 360,000 active; also: potency is read from the fitted curve at half-maximal effect; % is scaled to controls: 0 for no effect and ±100 for the full control effect; nearly all actives have a fitted effect of over 60% in size
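Kinetic colorimetric format: TGR-catalysed, NADPH-driven DTNB reduction monitored via TNB absorbance. Enzyme dispensed at 20 nM; compound exposure 15 min at room temperature before reaction start.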
Shiga inhibitor: inhibitors of Shiga toxin in Vero cells | Vero cells, Shiga toxin protein synthesis inhibition reporter | inhibition, % at 38.7 µM | 9.2% of 290,000 active | AID 2315; in the data active = inhibition mostly above about 28%, no sharp cut-off; inactive = mostly below about 43%; also: 0% is about no effect
CHX counter: counter-screen for Shiga toxin inhibitors: cycloheximide protein synthesis inhibition. 12% of 300,000 active. cell reporter, cycloheximide protein synthesis inhibition counterscreen. max response, %; in the data active = max response mostly above about 13%, no sharp cut-off; inactive = mostly below about 14%; also: read at 38.3 µM for the half of the compounds with a filed dose; 0% is about no effect
NS1 inh: influenza NS1 inhibition. AID 2326. 0.4% of 270,000 active. Potency, µM (titrated, usually from 46.1 µM), without a hit: at the highest dose activity, positive = more growth; calls by dose curve; also: potency is read from the fitted curve at half-maximal effect; actives are rising curves; nearly all actives have a fitted effect of over 50% in size
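OD600 was taken as the measure of yeast growth restored by compound in an NS1-expressing S. cerevisiae strain. Cells had been washed out of glucose medium and diluted 1:100 into galactose -URA medium, pH 6.0.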
* hit, by the source's call; ? = inconclusive; / = no result given; [ ] = another dose, or the depositor's remark. In the library only some 21% were active in any assay of this set; here they are far more common. Unless noted, calls follow the shape of the dose curve; as a rule, active = well fitted curve in the direction sought with a large enough effect; inconclusive = small, poorly fitted or top-dose-only effect, or another doubt; inactive = no such curve, though single readings can be large; an effect the other way counts as inactive or inconclusive.

SMILES | Pf growth 48h | Pf growth 96h | Sm TGR inh | Shiga inhibitor | CHX counter | NS1 inh
COc1ccccc1CNC(=O)CSc1ccc(-c2ccccn2)nn1 | 14.6% | -28.4% | 0.0% | 30.3 | 10.5 | /
Cc1ccc(-c2nc3cc(C(C)C)ccc3o2)cc1NC(=O)c1cc2ccccc2o1 | / | / | -1.1% | / | / | /
Cc1ccc(NC(=O)CSc2nc(=O)n(Cc3ccccn3)c3c2CCC3)cc1F | / | / | -3.4% | / | / | /
CN(C)S(=O)(=O)n1cc(/C=C(\NC(=O)c2ccccc2F)C(=O)NCCCn2ccnc2)c2ccccc21 | 10.4µM* | -6.6% | -5.3% | 0.7 | 1.9 | 4.2%
N/C(=N\OCC(=O)Nc1ccccc1)c1nonc1N | 0.0% | 58.9% | -2.4% | 2.7 | 12.0 | 8.5%
O=C(COc1ccccc1Br)Nc1ccc(S(=O)(=O)N2CCCC2)cc1 | 5.86µM* | ? | -3.6% | / | / | /
CCCCC(=O)NC(=S)Nc1ccccc1N1CCCCC1 | ? | ? | -0.2% | 0.8 | -1.5 | -26.4%
CC(C)C(=O)Nc1ccc2c(c1)nc1n2CCSC1 | 70.1% | / | 4.8% | 39.9* | 18.7 | 16.6%
NC(=O)NC(=O)Nc1ccccc1Cl | 29.9% | 10.4µM* | -22.2% | -4.3 | 2.8 | -5.4%
CN1CCN(C(=O)/C(=C/c2cn(S(=O)(=O)N(C)C)c3ccccc23)NC(=O)c2ccccc2)CC1 | ? | 11.7µM* | 0.3% | -11.1 | -3.5 | -0.3%
CCCCc1nnc(NC(=O)CCN2C(=O)C3CC=CCC3C2=O)s1 (configuration not stated) | ? | ? | -7.1% | / | / | /
Cc1ccc(OCC(=O)N(C)CC(=O)NCc2ccco2)c(Br)c1 | ? | 1.7% | -30.6% | / | / | /
CCOc1ccc(NC(=O)CCNC(=O)c2ccco2)cc1 | 16.6% | 32.4% | -5.4% | 13.8 | 19.3* | 14.4%
c1csc(C2Nc3ccccc3-c3nc4ccccc4n32)c1 (configuration not stated) | ? | ? | -4.8% | 123.6* | 51.8* | -48.5%
N#C/C(=C/c1ccc(N2CCCCCC2)o1)c1cccc(F)c1 | -15.3% | / | ? | 4.1 | 13.8 | -8.2%
O=C(Nc1ccc2nccnc2c1)Nc1ccccc1Cl | 8.28µM* | ? | 5.5% | 61.8* | 31.7* | 6.0%
COc1ccc(NC(=O)c2cc(-c3ccc(C)o3)nc3ccccc23)cc1OC | -68.5% | / | ? | 79.6* | 37.6* | 7.2%
CCOC(=O)c1c(NC(=O)c2ccoc2C)sc(C)c1C | 19.3% | / | 18.2% | -7.3 | -2.0 | -10.8%
CCc1ccc(NC(=O)c2nnn(Cc3cccc(C(F)(F)F)c3)c2N)cc1 | / | / | -3.3% | / | / | /
COC(=O)[C@H](Cc1ccccc1)NC(=O)Nc1ccc(C)cc1 | 11.6% | / | -18.0% | 16.2 | 12.6 | -7.2%
Cc1cccc(C)c1NC(=O)C1=C(O)c2sccc2N(C)S1(=O)=O | 221.0% | -15.1% | -3.2% | 2.1 | -6.2 | /
CCc1ccc(-n2cc(-c3ccc([N+](=O)[O-])cc3)[nH]c2=S)cc1 | 12.8% | ? | -1.9% | 7.6 | 12.8 | -1.1%
S=C(NCCc1ccccc1)N1CCN(C23CC4CC(CC(C4)C2)C3)CC1 | 9.28µM* | 88.6% | 10.6% | -6.3 | -5.2 | /
C/C(=N\NC(=O)c1ccccc1)c1c(C)[nH]n(-c2ccccc2)c1=O | -2.3% | -11.2% | -10.4% | 61.3* | 49.2* | -32.6%
Cc1ccc(C(=O)O)cc1S(=O)(=O)N1CCOCC1 | 2.0% | 8.28µM* | -16.3% | -15.4 | -1.3 | -9.5%
SMILES | Pf growth 48h | Pf growth 96h | Sm TGR inh | Shiga inhibitor | CHX counter | NS1 inh
Cc1c(/C=N/NC(=O)c2cccnc2)c2ccccc2n1Cc1ccccc1 | ? | -25.1% | -7.9% | 17.5 | 18.1 | /
Cc1[nH]c2ccccc2c1C(=O)CSC(=S)N1CCOCC1 | 19.0% | 26.0% | ? | 83.8* | 16.7* | 3.6%
Cc1ccc(Cl)cc1NC1=NC(=S)N(C(C)C)C12CCCCC2 | ? | -29.4% | -0.8% | -5.5 | 0.4 | 0.0%
Cc1ccccc1NC(=O)Cc1nc(CN(C)CC(=O)Nc2cccc(F)c2)cs1 | ? | ? | -17.4% | / | / | /
Cn1nc([N+](=O)[O-])c(C(C#N)c2ccccn2)c(Cl)c1=O (configuration not stated) | ? | -33.2% | 4.47µM* | 13.5 | 1.5 | /
CCC1CCc2nc3sc(C(=O)Nc4ccc(F)c(Cl)c4)c(N)c3cc2C1 (configuration not stated) | / | / | -2.0% | / | / | /
CCCn1nnc(NC(=S)NC(=O)c2ccc(-c3ccc(Br)cc3)o2)n1 | -63.2% | ? | 27.4% | 40.9 | 11.6 | -1.5%
Cc1ccc(OC(=O)c2cccc(S(=O)(=O)N(C)C)c2)c(-n2nc3ccccc3n2)c1 | / | 220.0% | 1.5% | 72.6* | 63.8* | 17.0%
O=C(O)CC/C(=C\c1cc([N+](=O)[O-])ccc1Cl)c1nc2ccccc2s1 | -14.4% | 2.8% | 4.7% | -6.5 | -3.1 | 5.8%
O=C(c1cc2nc(-c3ccccc3)cc(-c3ccccc3)n2n1)N1CCN(C(=O)c2ccco2)CC1 | ? | -23.6%[5.75 µM] | -20.9% | -7.9 | 8.6 | -29.4%
C/C(=N\Nc1nc2ccccc2[nH]1)c1ccc([N+](=O)[O-])cc1 | 0.185µM* | 0.0657µM* | 4.0% | -7.7 | 6.7 | ?
O=C(O)[C@H](Cc1cc(I)c(O)c(I)c1)C1CCCCC1 | / | / | / | / | / | -30.6%
CCN(CC)c1ccc(NC(=O)c2ccco2)cc1 | -10.9% | -16.7% | -14.1% | 66.3* | 22.5* | -13.7%
CCOc1ccc(-c2nc(CCl)cs2)cc1 | 211.1% | 420.7% | -22.4% | 153.0* | 33.6* | /
Cc1ccc(Nc2nnc(-c3ccc(C)c(S(=O)(=O)N4CCOCC4)c3)c3ccccc23)cc1 | / | / | -13.3% | / | / | /
CCOc1ccc(-c2cc3c(=O)n(CC(=O)NCc4ccc(F)cc4)ccn3n2)cc1 | / | / | -0.1% | / | / | /
CCOc1cc(OCC)c(C(=O)CCC(=O)O)cc1OCC | ? | 2.39µM* | / | / | / | /
CC1CC(=O)Nc2cc([N+](=O)[O-])ccc2N1 (configuration not stated) | 22.6% | -0.5% | 2.7% | -20.6 | -1.3 | 0.8%
COc1ccc(/C=N/NC(=O)c2ccccc2O)cc1CSc1ccccn1 | -25.4% | -21.0% | -5.3% | 81.9 | 9.0 | -0.9%
COc1cc(NC(=O)C2CC(=O)N(Cc3ccco3)C2)c(OC)cc1Cl (configuration not stated) | 19.3% | 29.4% | -20.8% | / | / | /
COc1ccccc1C(=O)N/C(=C\c1cn(S(=O)(=O)N(C)C)c2ccccc12)C(=O)NCCCN1CCOCC1 | ? | ? | -1.5% | -17.9 | 7.3 | -2.4%
COc1ccc(/C=N/NC(=O)C(=O)Nc2ccccn2)cc1OC | 8.3% | ? | 14.0% | -12.2 | -3.0 | 4.0%
